BaF3 parental: reduces parental Ba/F3 cell viability, JAK2V617F counter-screen; 220,000 tested, 1.1% active; inhibition, % at 5.6 µM; CellTiter-Glo ATP luminescence;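 active means inhibition above a per-campaign cutoff, the mean inhibition of all tested compounds plus 3 SD, cut at about 27% in these data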
aSyn 5UTR inh: 5' untranslated region of α-synuclein, MLPCN primary screen. inhibition, % (tested at 7.5 µM). AID 1813. 300,000 tested, 0.82% active. alpha-synuclein 5'UTR reporter, inhibitor activity; in the data active means inhibition above about 60%;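 further: H4 neuroglioblastoma cells stably carrying SNCA 5'UTR luciferase fusion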
Ba/F3 V617F tox: loss of viability in JAK2V617F-driven Ba/F3 cells. inhibition, % at 5.6 µM. 220,000 tested, 1.1% active. Ba/F3 EpoR-JAK2V617F viability, ATP luminescence;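 active means inhibition above the campaign mean plus 3 SD over all tested compounds, cut at about 24% in these data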;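 further: cytokine-independent growth of Ba/F3 cells driven by EpoR plus mutant JAK2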
KLF5 inh: kruppel-like factor 5 inhibition; DLD-1 KLF5 promoter-luciferase reporter, luminescence; inhibition, % at 5 µM; 290,000 tested, 0.23% active; AID 1700;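 active means inhibition above a per-plate limit of that plate's mean compound inhibition plus 3 SD, cut at about 60% in these data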;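 further: higher means less KLF5 promoter-driven luciferase light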
APP 5UTR inh: APP translation inhibition; SH-SY5Y APP 5'UTR-luciferase reporter, luminescence; inhibition, % at 2 µM; 190,000 tested, 0.82% active; AID 1285;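 active means inhibition above a set limit, derived from the sample mean plus 3 SD, cut at about 45% in these data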
IEC-6 tox-1: kills IEC-6 intestinal cells in KLF5 counter-screen; 290,000 tested, 0.78% active; inhibition, % at 5 µM; IEC-6 cytotoxicity, luminescence viability; AID 1825
KLF5 inh confirm: confirmation of KLF5 inhibitors; shares compounds with KLF5 inh; DLD-1 KLF5 promoter firefly luciferase reporter, luminescence; inhibition, % at 4 µM; 610 tested, 79% active;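 active means inhibition above a set limit taken from the earlier primary screen, cut at about 63% in these data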
IEC-6 tox-2: counter-screen for KLF5 inhibitors: cytotoxicity in rat IEC-6 cells. shares compounds with KLF5 inh. IEC-6 rat intestinal cells, viability luminescence. inhibition, % at 4 µM. 610 tested, 56% active; in the data active means inhibition above about 23%;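 further: cells exposed to compounds for 48 hours before viability read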
IEC-6 tox confirm: confirmation of cytotoxic compounds in rat IEC-6 intestinal epithelial cells. shares compounds with IEC-6 tox-1. IEC-6 rat intestinal epithelial viability, luminescence. inhibition, % at 5 µM. 1,900 tested, 63% active. AID 1907
A number is an active result; - = inactive; . = no result shown. Hits are enriched below; roughly 2.2% of the tested compounds scored in any of these assays. Unless noted, no stated cut-off is given here; in the data, active means inhibition above about 22%; inactive means the rest.

SMILES	BaF3 parental	aSyn 5UTR inh	Ba/F3 V617F tox	KLF5 inh	APP 5UTR inh	IEC-6 tox-1	KLF5 inh confirm	IEC-6 tox-2	IEC-6 tox confirm
CCOC(=O)N1CCN(c2ncnc3c2[nH]c2ccc(OC)cc23)CC1	-	-	-	-	-	-	.	.	.
COc1cc(/C=C/[N+](=O)[O-])ccc1OCc1cccc(C(=O)O)c1	-	97	-	71	58	-	67	-	.
C(=N\NCc1ccccc1)/c1ccc2ncccc2c1	-	-	-	-	.	-	.	.	.
O=C1C(Nc2ccc(O)cc2)=C/C(=N/S(=O)(=O)c2cccs2)c2ccccc21	101	114	87	67	54	102	114	102	103
CC(C)Oc1ccccc1C1CC(=O)Nc2cc3c(cc21)OCCO3 (stereo not given)	78	73	74	80	95	88	98	90	56
O=C(N/N=C/c1cc(Br)ccc1O)c1ccncc1	-	-	-	84	.	22	89	-	29
COCCCNc1nnc(Cc2ccc(Cl)cc2)c(=O)[nH]1	.	66	.	62	.	82	80	38	60
CC(C)(C)OC(=O)N1CCC(c2c(C(=O)N3CCN(C(=O)c4ccco4)CC3)cnn2-c2cccc(Cl)c2)CC1	.	-	.	-	.	-	.	.	.
CCc1ccc(S(=O)(=O)/N=C2\C=C(Nc3ccc(O)cc3)C(=O)c3ccccc32)cc1	.	101	.	96	.	102	69	60	67
CCCCOc1ccc(C2C(C(=O)c3ccc(C)o3)=C(O)C(=O)N2CC2CCCO2)cc1 (stereo not given)	-	-	-	-	-	-	.	.	.
O=C(Nc1nc(-c2ccccn2)cs1)c1ccccc1-n1cnnn1	63	98	66	71	.	90	76	59	70
O=C(NCc1nnc2c(C(F)(F)F)cc(Cl)cn12)c1ccc2c(c1)OCO2	.	-	.	-	.	-	.	.	.
Cc1cccc(NC(=O)COC(=O)c2cccc3c2C(=O)c2ccccc2C3=O)c1C	-	-	-	-	-	-	.	.	.
COc1ccccc1-n1nnnc1SCC(=O)Nc1cc(C)on1	-	-	-	-	-	-	.	.	.
O=C(N/N=C/c1cc(Br)ccc1OC(=O)c1ccc(Br)cc1)c1ccncc1	.	-	.	78	.	97	90	-	24
CCCS(=O)(=O)c1cnc(C2COc3ccccc3O2)nc1N (stereo not given)	.	68	.	98	.	-	78	-	.
O=c1cc(-c2ccccc2)[nH]c2ccc(F)cc12	74	87	75	69	92	82	82	57	.
Cc1cc(C)n(-c2nc3ccccc3c(=O)n2OCC(=O)N(C)C)n1	-	-	-	-	-	-	.	.	.
CCOc1ccccc1NC(=O)CNC(=O)CNC(=O)Cc1ccccc1	.	-	.	-	.	-	.	.	.
COc1cccc(C(=O)Nc2ccc(N3CCN(C(=O)c4cccs4)CC3)cc2)c1	.	-	.	63	.	77	-	35	34
CCOc1ccc(C2=Nn3c(nnc3-c3ccccc3OC)SC2)cc1	93	109	96	82	95	96	94	84	83
c1ccc(-c2noc(-c3ccc4ccccc4c3)n2)nc1	-	113	-	82	49	-	106	-	.
C(=N\Nc1nc2ccccc2[nH]1)/c1ccc2ncccc2c1	96	95	90	62	.	95	-	90	85
CCCNC1=C(N(C(C)=O)c2cccc(F)c2)C(=O)c2ccccc2C1=O	104	92	101	96	49	65	-	53	41
COc1cc(/C=N/NC(=O)CSc2cc(C)c(Br)cc2C)ccc1O	-	-	-	-	-	-	.	.	.
SMILES	BaF3 parental	aSyn 5UTR inh	Ba/F3 V617F tox	KLF5 inh	APP 5UTR inh	IEC-6 tox-1	KLF5 inh confirm	IEC-6 tox-2	IEC-6 tox confirm
CCOc1ccccc1C1CC(=O)Nc2cc3c(cc21)OCO3 (stereo not given)	75	66	79	74	90	83	91	65	57
CC1SC(C)C(=O)N(CC(=O)NCc2ccc(F)cc2)C1=O (stereo not given)	-	-	-	-	-	-	.	.	.
O=C(NN=C1CCCCCC1)c1ccncc1	.	.	.	-	.	-	.	.	.
Cc1ccc(C(=O)Nc2cnc3ccccc3c2)cc1	-	103	-	97	-	-	105	-	.
COc1ccc(-n2ncc3c(N4CCCCC4)ncnc32)cc1	-	101	-	65	-	-	88	-	.
COc1cc2c(cc1OC)C(C)N(C(=O)CCNC(=O)c1ccccc1)CC2 (stereo not given)	.	-	.	-	.	-	.	.	.
COC(=O)c1ccc(N2CCN(C)CC2)c(NC(=O)c2ccc(Br)o2)c1	.	-	.	-	.	-	.	.	.
CCOC(=O)[C@@H]1[C@H]2COc3cc(OC)ccc3[C@@H]2N2C(=O)N(c3ccc(F)cc3)C(=O)[C@]12C	.	-	.	-	.	-	.	.	.
CSc1nc(N(C)NC(=O)c2ccc(F)cc2)c2ccccc2n1	73	77	72	79	95	78	78	61	.
CN=c1scc(-c2cccs2)n1/N=C/c1ccccc1O	-	103	-	108	53	-	95	-	.
Cc1ccc(-n2c(SCC(=O)N3CCCCC3)nc(O)c(Cc3ccccc3)c2=O)cc1	.	-	.	-	.	-	.	.	.
Clc1ccccc1/C=C/c1nc(-c2ccccn2)no1	-	104	-	72	.	-	73	-	.
O=C(NCCCN1CCOCC1)C1CCN(S(=O)(=O)c2ccccc2)CC1	.	-	.	.	.	.	.	.	.
N#CC1=C(N)Oc2cc(O)ccc2C1c1cccs1 (stereo not given)	-	-	-	-	-	-	.	.	.
COc1ccc(-n2cc(-c3ccc(OC)c(OC)c3)[nH]c2=S)cc1	-	-	-	-	-	-	.	.	.
CCN(Cc1ccncc1)Cc1nc(-c2ccc(C(=O)OC)cc2)no1	-	-	-	-	-	-	.	.	.
O=C1CCCc2nc3c(cc21)C(O)Oc1ccccc1-3 (stereo not given)	-	-	-	110	-	-	-	-	.
O=C1CCN(C(=O)CSc2ccc(Cl)cc2)N1	-	-	-	-	-	-	.	.	.
COc1ccc(C(=O)Nc2ccc3c(c2)C(=O)c2ccccc2C3=O)cc1OC	-	-	-	-	-	-	.	.	.
O=C1OCC2=C1C(c1ccc3c(c1)OCO3)Sc1ccccc1N2 (stereo not given)	-	-	-	-	-	-	.	.	.
CCCOc1c(OC)cccc1C1CC(=O)Nc2cc3c(cc21)OCO3 (stereo not given)	-	-	-	-	-	-	.	.	.
Cc1cc2nc(-c3ccc[nH]c3=O)[nH]c2cc1C	.	77	.	83	.	40	-	-	33

Screening results as filed in PubChem BioAssay.
